Source: PubChem BioAssay (NCATS)
Results filed as inconclusive are left out. Unmarked numbers belong to inactive results. The source made the active and inactive calls. The call rests on the fitted dose curve; in most records, active means well fitted cell-killing curve with a large enough effect; inconclusive means small, poorly fitted or top-dose-only effect; inactive means flat fitted curve, though single readings scatter.

Assay: Cell Viability - LYMP2-020 (AID 986);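 further: plate controls were DMSO only for no effect and tetraoctylammonium bromide at 92 µM for full effect; nearly all actives have a fitted effect of over 55% in size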
Conditions: series mostly up to 92.2 µM; activity change, negative = viability loss: at the top concentration
Description: NIH Chemical Genomics Center [NCGC]
NIH Molecular Libraries Screening Centers Network [MLSCN]
National Institutes of Environmental Health Sciences [NIEHS]
National Toxicology Program [NTP]
We have developed a 1536-well cell-based assay for quantitative high throughput screening (qHTS) against a number of cell lines to determine in vitro cytotoxicity of small molecules. This particular assay uses a human lymphoblastoid cell line (LYMP2-020) purchased from Coriell Institute for Medical Research.
NCGC Assay Protocol Summary:
The CellTiter-Glo luminescent cell viability assay (Promega) is a homogeneous method to measure the number of viable cells in culture. The end point readout of this assay is based on quantitation of intracellular ATP, an indicator of metabolic activity, using the luciferase reaction. Luciferase catalyzes the oxidation of beetle Luciferin to oxyluciferin and light in the presence of ATP. The luminescent signal is proportional to amount of ATP present.
Using the CellTiter-Glo luminescent cell viability assay, the amount of cellular ATP was measured in the lymphoblastoid cell line with complete culture medium following compound treatment for 24 hours. The assay was performed in opaque white Kalypsys 1536-well plates. In the screen, tetraoctylammonium bromide was used as positive control. Library compounds were measured for their ability to cause acute toxicity in the cell line, as reflected by a decrease in intracellular ATP levels, in a concentration-dependent manner. […] AC50 values were determined from concentration-response data modeled with the standard Hill equation.
qHTS protocol for CellTiter Glo lymphoblastoid cellular assay
[Step] [Parameter] [Value] [Description]
1. Reagent; 5 uL; 2500 lymphoblastoid cells/well
2. Time; 5 hr; 37 C incubation
4. Controls; 23 nL; Tetraoctylammonium bromide 6.4pM to 92 uM
5. Time; 24 hr; 37 C incubation
6. Reagent; 5 uL; CellTiter Glo reagent
7. Time; 30 min; Room Temperature
8. Detection; Luminescence; Viewlux plate reader
Keywords: cell viability, cytotoxicity, lymphoblastoid cell line, luminescence, NTPHTS, NTPHTS_NCGC, NIEHS, DSSTox, MLSMR, MLSCN, NIH Roadmap, qHTS, NCGC

Structure (SMILES)	activity change, negative = viability loss	Potency
Clc1cccc(C(Cl)(Cl)Cl)n1	0.399%	–
CC(C)(C)OOC(C)(C)C	12.7%	–
C=C(C)C(=O)OCC1CO1 (stereo not given)	-3.88%	–
O=NN(CCO)CCO	-5.47%	–
Brc1ccc(Oc2cc(Br)c(Br)cc2Br)c(Br)c1	–	inactive
c1ccc(OP(Oc2ccccc2)Oc2ccccc2)cc1	5.18%	–
c1ccc(N=Nc2ccccc2)cc1	-20.6%	–
[O-][Br+2]([O-])O	–	inactive
ClC(Cl)=C(c1ccc(Cl)cc1)c1ccc(Cl)cc1	–	inactive
C[C@H]1CCCC(=O)CCC/C=C/c2cc(O)cc(O)c2C(=O)O1	-26.8%	–
COP(=S)(OC)Oc1ccc([N+](=O)[O-])cc1	-0.636%	–
C=CCOC(C)=O	0.447%	–
C=CCc1ccc(OC)cc1	-6.56%	–
CC(C)(OO)c1ccccc1	-29.9%	–
CCNc1nc(Cl)nc(NC(C)C)n1	-6.39%	–
Nc1c(Cl)c(Cl)nc(C(=O)O)c1Cl	7.46%	–
C=CC(=C)C	6.85%	–
CN=C=S	-0.426%	–
CCSC(=O)Cl	9.87%	–
Clc1nc(Cl)nc(Cl)n1	-9.93%	–

Structure (SMILES)	activity change, negative = viability loss	Potency
O=NN(c1ccccc1)c1ccccc1	-12.1%	–
N#CCCCl	–	inactive
CC(=O)[O-].CC(=O)[O-].O.O.O.[Pb+2]	–	inactive
C=C(Cl)Cl	0.723%	–
C=CC(C)=O	-4.5%	–
OCC(Br)CBr (stereo not given)	-14.5%	–
COC1=CC(=O)O[C@@H](/C=C/c2ccc3c(c2)OCO3)C1	-18%	–
C/C=C/c1ccc2c(c1)OCO2	-11%	–
CCCCCCCC(=O)Cl	-0.73%	–
Clc1cc(Cl)c(-c2cc(Cl)c(Cl)cc2Cl)cc1Cl	2.98%	–
COc1ccc(C=O)cc1OC	-4.75%	–
CCCSC(=O)Cl	-3.29%	–
c1ccc(-c2ccccc2)cc1	-2.08%	–
OCC1CO1 (stereo not given)	0.426%	–
CCN(CC)c1ccccc1	-2.43%	–
BrCCBr	-2.7%	–
Brc1ccccc1	-25%	–
COC1=CC(=O)OC(CCc2ccccc2)C1 (stereo not given)	-7.5%	–
ClC(Cl)(Cl)c1ccccc1	–	inactive
Clc1ccc2ccccc2c1	-6.63%	–
